From the supplement of paper PMC10849652
About 7,900 targets were measured; listed, in parts, are those with a hit and a random draw of the rest. About 0.6% of all pairs of compound and target were hits. A number with no mark means an inactive call.

What was measured:
Assay in all cases: log2 fold change, soluble protein after heating vs DMSO (PISA); higher = thermal stabilisation; K562 cells, 10 uM, 30 min; active = over 0.2 and 3.5 SD of the protein, either way, in both replicates (recomputed)
IRAK-1-4 Inhibitor I = compound: C1COCCN1CCN2C3=CC=CC=C3N=C2NC(=O)C4=CC(=CC=C4)[N+](=O)[O-] [IRAK-1-4 Inhibitor I]
In short: (§1)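 For each measurement, 10 μM compound was applied for 30 min to K562 cells at 2×10^6 cells/mL. Aliquots were heated for 3 min across 48°C-58°C, pooled, and extracted in PBS with 0.5% NP-40 at 4°C; the supernatant after 21,000xg for 90 min was soluble protein. This was quantified by TMTpro 16plex LC-MS/MS with channel sums equalised, and thermal stability was reported relative to control samples from duplicates, on a log2 fold-change scale.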

ibrutinib = compound: C=CC(=O)N1CCC[C@@H](n2nc(-c3ccc(Oc4ccccc4)cc3)c3c(N)ncnc32)C1 [ibrutinib]
In short: as §1

[1] = compound: CC(=O)c1cnc2ccc(-c3cc(Cl)c(O)c(Cl)c3)nc2c1N[C@H]1CC[C@H](CN(C)C)CC1
In short: as §1

ralimetinib = compound: CC(C)(C)Cn1c(N)nc2ccc(-c3[nH]c(C(C)(C)C)nc3-c3ccc(F)cc3)nc21 [ralimetinib]
In short: as §1

[2] = compound: CC(C)(O)CC(=O)NCCn1ccc2ncnc(Nc3ccc(Oc4cccc(C(F)(F)F)c4)c(Cl)c3)c21
In short: as §1

[3] = compound: CC(C)C1=C2N=C(C=C(N2N=C1)NCC3=CC=CC=C3)NCCCCCCN
In short: as §1

[4] = compound: CC(C)C[C@@H](C=O)NC(=O)[C@H](CC(C)C)NC(=O)[C@H](CC(C)C)NC(=O)OCc1ccccc1
In short: as §1

pinometostat = compound: CC(C)N(C[C@H]1O[C@@H](n2cnc3c(N)ncnc32)[C@H](O)[C@@H]1O)[C@H]1C[C@@H](CCc2nc3cc(C(C)(C)C)ccc3[nH]2)C1 [pinometostat]
In short: as §1

[5] = compound: CC1=C(C(CC(=O)N1)C2=CC=C(C=C2)C(F)(F)F)C(=O)NC3=C(C=C4C(=C3)C=NN4)F
In short: as §1

[6] = compound: CC1=C(C2=C(C=C1)C(=O)C3=CC=CC=C3N2CCCN)C
In short: as §1

[7] = compound: CC1=C(C=C(C=C1)NC(=O)C2=CC(=CC=C2)C(C)(C)C#N)NC3=CC4=C(C=C3)N=CN(C4=O)C
In short: as §1

[8] = compound: CC1=C(C=C(C=C1)NC(=O)C2=CC(=CC=C2)N(C)C)NC(=O)C3=CC=C(C=C3)O
In short: as §1

[9] = compound: CC1=CC=C(C=C1)SC2=C3C=C(SC3=CN=C2)C(=O)N
In short: as §1

[10] = compound: CC1=NC(=CC=C1)C2=C(N=C(N2)C(C)(C)C)C3=CC4=NC=CN=C4C=C3
In short: as §1

Nexturastat A = compound: CCCCN(Cc1ccc(C(=O)NO)cc1)C(=O)Nc1ccccc1 [Nexturastat A]
In short: as §1

vemurafenib = compound: CCCS(=O)(=O)Nc1ccc(F)c(C(=O)c2c[nH]c3ncc(-c4ccc(Cl)cc4)cc23)c1F [vemurafenib]
In short: as §1

[11] = compound: CCCS(=O)(=O)Nc1ccc(F)c(C(=O)c2c[nH]c3ncc(Cl)cc23)c1F
In short: as §1

[12] = compound: CCCc1cc(C)[nH]c(=O)c1CNC(=O)c1cc(-c2ccnc(N3CCN(C)CC3)c2)cc2c1cnn2C(C)C
In short: as §1

givinostat = compound: CCN(CC)Cc1ccc2cc(COC(=O)Nc3ccc(C(=O)NO)cc3)ccc2c1 [givinostat]
In short: as §1

barasertib = compound: CCN(CCCOc1ccc2c(Nc3cc(CC(=O)Nc4cccc(F)c4)[nH]n3)ncnc2c1)CCOP(=O)(O)O [barasertib]
In short: as §1

Chain of UniProt O15067 (O15067 whole entry, looked up): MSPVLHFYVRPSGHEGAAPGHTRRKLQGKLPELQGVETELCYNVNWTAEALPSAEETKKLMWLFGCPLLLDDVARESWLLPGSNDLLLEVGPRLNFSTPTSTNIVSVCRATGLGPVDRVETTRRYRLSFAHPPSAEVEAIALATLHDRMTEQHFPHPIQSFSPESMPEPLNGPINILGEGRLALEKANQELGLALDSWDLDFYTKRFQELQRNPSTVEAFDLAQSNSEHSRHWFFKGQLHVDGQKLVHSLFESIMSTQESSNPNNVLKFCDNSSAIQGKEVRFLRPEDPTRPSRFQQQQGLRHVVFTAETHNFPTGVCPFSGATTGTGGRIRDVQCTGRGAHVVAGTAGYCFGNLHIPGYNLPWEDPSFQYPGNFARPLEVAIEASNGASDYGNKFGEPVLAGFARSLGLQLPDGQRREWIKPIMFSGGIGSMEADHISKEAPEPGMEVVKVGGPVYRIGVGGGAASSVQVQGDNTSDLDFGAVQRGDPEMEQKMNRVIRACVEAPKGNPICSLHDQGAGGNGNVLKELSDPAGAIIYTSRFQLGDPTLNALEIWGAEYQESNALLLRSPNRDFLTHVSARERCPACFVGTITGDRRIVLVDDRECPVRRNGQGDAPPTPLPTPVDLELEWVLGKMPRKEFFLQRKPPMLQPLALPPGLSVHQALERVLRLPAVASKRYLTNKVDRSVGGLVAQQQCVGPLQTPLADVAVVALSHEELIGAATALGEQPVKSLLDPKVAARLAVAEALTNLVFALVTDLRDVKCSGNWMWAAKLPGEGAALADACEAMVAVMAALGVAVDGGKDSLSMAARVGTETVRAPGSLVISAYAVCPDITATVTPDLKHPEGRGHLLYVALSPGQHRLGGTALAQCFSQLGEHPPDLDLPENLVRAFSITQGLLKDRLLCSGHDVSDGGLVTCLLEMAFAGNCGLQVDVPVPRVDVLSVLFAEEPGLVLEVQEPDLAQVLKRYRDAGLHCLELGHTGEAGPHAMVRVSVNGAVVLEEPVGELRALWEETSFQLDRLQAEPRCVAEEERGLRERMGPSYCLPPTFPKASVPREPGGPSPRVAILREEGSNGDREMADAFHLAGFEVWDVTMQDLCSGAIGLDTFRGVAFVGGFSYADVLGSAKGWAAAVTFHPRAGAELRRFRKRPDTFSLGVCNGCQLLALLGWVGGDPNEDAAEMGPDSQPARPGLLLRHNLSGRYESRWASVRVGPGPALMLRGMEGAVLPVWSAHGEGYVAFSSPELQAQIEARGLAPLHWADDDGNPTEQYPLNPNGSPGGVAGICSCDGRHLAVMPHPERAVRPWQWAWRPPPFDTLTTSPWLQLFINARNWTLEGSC
Chain of UniProt P31321 (P31321 whole entry, looked up): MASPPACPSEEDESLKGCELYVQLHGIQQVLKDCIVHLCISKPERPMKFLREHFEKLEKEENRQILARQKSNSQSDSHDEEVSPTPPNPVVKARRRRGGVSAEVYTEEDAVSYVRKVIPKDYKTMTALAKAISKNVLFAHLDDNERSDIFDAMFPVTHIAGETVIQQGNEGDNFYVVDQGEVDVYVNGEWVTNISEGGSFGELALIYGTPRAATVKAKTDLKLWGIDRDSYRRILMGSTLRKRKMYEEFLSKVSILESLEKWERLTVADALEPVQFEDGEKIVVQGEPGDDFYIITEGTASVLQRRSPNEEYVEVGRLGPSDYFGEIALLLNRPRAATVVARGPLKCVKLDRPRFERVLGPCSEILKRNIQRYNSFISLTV
Chain of UniProt Q9UPN7 (Q9UPN7 whole entry, looked up): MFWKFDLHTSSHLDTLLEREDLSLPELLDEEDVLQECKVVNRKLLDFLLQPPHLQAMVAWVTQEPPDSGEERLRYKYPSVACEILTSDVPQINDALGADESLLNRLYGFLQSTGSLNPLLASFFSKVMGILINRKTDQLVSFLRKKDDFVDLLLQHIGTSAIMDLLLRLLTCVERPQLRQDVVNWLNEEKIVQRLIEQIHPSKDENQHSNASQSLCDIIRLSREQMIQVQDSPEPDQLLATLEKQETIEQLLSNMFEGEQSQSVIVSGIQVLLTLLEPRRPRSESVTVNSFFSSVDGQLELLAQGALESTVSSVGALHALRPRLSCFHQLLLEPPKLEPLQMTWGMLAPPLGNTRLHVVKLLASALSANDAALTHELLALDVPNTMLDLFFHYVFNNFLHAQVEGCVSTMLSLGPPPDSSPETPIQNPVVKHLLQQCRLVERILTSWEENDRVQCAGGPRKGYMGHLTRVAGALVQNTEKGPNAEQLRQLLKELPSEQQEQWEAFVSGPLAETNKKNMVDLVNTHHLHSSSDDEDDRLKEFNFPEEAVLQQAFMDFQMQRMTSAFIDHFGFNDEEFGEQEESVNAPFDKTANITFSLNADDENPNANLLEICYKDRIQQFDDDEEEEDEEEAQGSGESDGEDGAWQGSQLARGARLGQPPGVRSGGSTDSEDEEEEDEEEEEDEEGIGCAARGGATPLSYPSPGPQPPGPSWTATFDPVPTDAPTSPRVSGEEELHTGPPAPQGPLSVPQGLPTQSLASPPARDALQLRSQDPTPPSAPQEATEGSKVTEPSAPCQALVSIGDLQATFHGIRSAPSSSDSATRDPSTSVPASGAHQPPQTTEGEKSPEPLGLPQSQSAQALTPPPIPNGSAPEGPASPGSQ
Chain of UniProt P42785 (P42785 whole entry, looked up): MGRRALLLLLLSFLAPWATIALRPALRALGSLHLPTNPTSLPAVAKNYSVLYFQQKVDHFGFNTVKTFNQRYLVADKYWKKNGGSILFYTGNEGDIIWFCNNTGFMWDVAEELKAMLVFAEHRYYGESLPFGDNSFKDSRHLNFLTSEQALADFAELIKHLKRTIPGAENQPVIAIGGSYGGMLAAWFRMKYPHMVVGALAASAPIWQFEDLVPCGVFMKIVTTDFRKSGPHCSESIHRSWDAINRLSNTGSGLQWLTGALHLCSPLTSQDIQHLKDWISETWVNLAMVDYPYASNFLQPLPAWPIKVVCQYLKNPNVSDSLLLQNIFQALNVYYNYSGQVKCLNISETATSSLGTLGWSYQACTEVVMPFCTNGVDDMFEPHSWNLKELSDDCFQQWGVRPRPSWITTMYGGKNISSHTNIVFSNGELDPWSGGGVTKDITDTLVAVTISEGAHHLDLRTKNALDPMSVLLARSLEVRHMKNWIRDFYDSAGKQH
Chain of UniProt O00408 (O00408 whole entry, looked up): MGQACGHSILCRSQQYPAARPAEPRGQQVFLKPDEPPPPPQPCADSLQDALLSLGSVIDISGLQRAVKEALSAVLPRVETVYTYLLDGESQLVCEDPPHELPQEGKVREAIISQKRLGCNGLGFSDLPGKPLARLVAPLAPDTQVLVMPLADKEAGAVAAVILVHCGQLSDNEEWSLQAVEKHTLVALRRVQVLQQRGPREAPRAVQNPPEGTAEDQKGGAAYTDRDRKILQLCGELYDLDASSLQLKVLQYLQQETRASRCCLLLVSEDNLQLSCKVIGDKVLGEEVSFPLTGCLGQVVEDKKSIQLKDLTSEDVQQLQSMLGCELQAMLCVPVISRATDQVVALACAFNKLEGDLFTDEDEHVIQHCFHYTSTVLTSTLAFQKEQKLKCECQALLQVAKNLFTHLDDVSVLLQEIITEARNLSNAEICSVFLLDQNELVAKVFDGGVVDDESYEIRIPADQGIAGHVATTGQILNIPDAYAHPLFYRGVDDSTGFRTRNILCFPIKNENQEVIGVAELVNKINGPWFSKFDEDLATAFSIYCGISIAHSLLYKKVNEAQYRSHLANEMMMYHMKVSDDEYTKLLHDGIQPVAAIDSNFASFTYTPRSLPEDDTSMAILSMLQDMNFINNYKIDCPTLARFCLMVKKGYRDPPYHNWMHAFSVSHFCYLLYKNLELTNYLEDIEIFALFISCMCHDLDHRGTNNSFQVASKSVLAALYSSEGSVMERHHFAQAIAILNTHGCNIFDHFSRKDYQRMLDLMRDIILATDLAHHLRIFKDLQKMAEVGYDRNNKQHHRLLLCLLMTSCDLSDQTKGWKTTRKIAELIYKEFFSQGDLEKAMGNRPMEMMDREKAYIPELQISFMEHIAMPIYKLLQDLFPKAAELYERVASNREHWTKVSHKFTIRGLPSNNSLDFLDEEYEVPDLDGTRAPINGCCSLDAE
Chain of UniProt Q9UMR5 (Q9UMR5 whole entry, looked up): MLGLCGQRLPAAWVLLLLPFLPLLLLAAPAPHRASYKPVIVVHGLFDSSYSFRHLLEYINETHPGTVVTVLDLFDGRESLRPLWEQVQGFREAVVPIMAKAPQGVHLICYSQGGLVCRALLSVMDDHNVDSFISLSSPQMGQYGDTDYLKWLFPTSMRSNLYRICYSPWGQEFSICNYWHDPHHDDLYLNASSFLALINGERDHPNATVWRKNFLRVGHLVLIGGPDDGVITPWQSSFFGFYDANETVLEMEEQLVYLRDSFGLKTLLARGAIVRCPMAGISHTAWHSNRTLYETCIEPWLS

Row | Target | log2 fold change (IRAK-1-4 Inhibitor I) | log2 fold change (ibrutinib) | log2 fold change [1] | log2 fold change (ralimetinib) | log2 fold change [2] | log2 fold change [3] | log2 fold change [4] | log2 fold change (pinometostat) | log2 fold change [5] | log2 fold change [6] | log2 fold change [7] | log2 fold change [8] | log2 fold change [9] | log2 fold change [10] | log2 fold change (Nexturastat A) | log2 fold change (vemurafenib) | log2 fold change [11] | log2 fold change [12] | log2 fold change (givinostat) | log2 fold change (barasertib)
1 | PTK2B (UniProt Q14289) | -0.095 | -0.257 | -0.018 | 0.178 | -0.026 | -0.244 | 0.052 | 0.004 | -0.014 | 0.061 | -0.09 | 0 | 0.06 | -0.008 | 0.217 | -0.129 | 0 | 0.06 | 0.421 | 0.031
2 | PRKAR1B (UniProt P31321) | 0.005 | 0.004 | -0.112 | 0.143 | -0.013 | -0.11 | 0.007 | 0.105 | -0.079 | -0.104 | 0.102 | -0.019 | 0.004 | -0.057 | 0.015 | 0.04 | -0.038 | 0.133 | -0.036 | -0.12
3 | PDE2A (UniProt O00408) | 0.083 | 0.026 | -0.001 | 0.12 | -0.082 | 0.014 | -0.009 | -0.007 | -0.064 | 0.043 | -0.041 | 0.007 | 0.041 | -0.019 | -0.054 | 0.013 | 0.036 | -0.012 | -0.043 | 0.011
4 | PFAS (UniProt O15067) | -0.055 | 0.065 | -0.217 | -0.003 | 0.02 | 0.131 | -0.055 | -0.02 | 0.039 | 0.17 | -0.056 | -0.119 | 0.172 | 0.002 | -0.081 | 0.032 | -0.003 | -0.039 | 0.05 | 0.061
5 | PRKCA (UniProt P17252) | 0.012 | -0.02 | -0.595 (active) | -0.039 | -0.02 | -0.035 | 0.104 | -0.015 | 0.011 | 0.064 | -0.014 | -0.068 | -0.016 | 0.007 | 0.023 | -0.015 | 0.012 | -0.021 | -0.02 | 0.025
6 | PPP6R1 (UniProt Q9UPN7) | 0 | 0.009 | 0.039 | -0.01 | -0.031 | -0.077 | 0.038 | -0.047 | 0.003 | -0.041 | 0.014 | 0.023 | 0.022 | 0.036 | -0.1 | 0.08 | 0.018 | -0.001 | -0.018 | -0.025
7 | PUM1 isoform 3 (UniProt Q14671) | 0.004 | 0.02 | -0.097 | 0.013 | -0.022 | -0.059 | 0.02 | 0.023 | 0.006 | 0.063 | -0.011 | 0.01 | 0.011 | 0.042 | 0.06 | 0.02 | 0.05 | 0.002 | -0.03 | 0.011
8 | PLK1 (UniProt P53350) | -0.035 | 0.022 | -1.17 (active) | 0.006 | -0.011 | 0.186 | 0.015 | 0.019 | 0.005 | 0.144 | 0.003 | -0.052 | -0.03 | -0.012 | 0.003 | 0.018 | 0.029 | 0.042 | -0.314 (active) | 0.015
9 | PPP1R14A (UniProt Q96A00) | 0.041 | -0.01 | 0.036 | 0.218 | -0.009 | 0.126 | -0.122 | -0.065 | 0.01 | -0.073 | -0.002 | -0.04 | 0.004 | 0.051 | -0.006 | -0.005 | -0.054 | 0.062 | -0.004 | 0.013
10 | PPT2 isoform 3 (UniProt Q9UMR5) | 0.078 | 0.036 | -0.04 | 0.052 | 0.006 | -0.17 | -0.014 | -0.041 | -0.012 | 0.037 | -0.064 | -0.002 | 0.025 | 0.078 | 0 | -0.001 | 0.052 | 0.002 | 0.041 | -0.017
11 | POLR2G (UniProt P62487) | 0.001 | 0.078 | 0.329 (active) | -0.052 | -0.011 | 0.371 (active) | 0.012 | -0.044 | -0.053 | 0.268 | 0.025 | -0.033 | 0.059 | 0.057 | -0.015 | -0.022 | 0.009 | -0.038 | -0.094 | -0.019
12 | PRKACB isoform 2 (UniProt P22694) | -0.007 | -0.032 | -0.067 | -0.035 | -0.011 | -0.012 | 0.054 | -0.008 | -0.034 | 0.044 | -0.014 | 0.015 | 0.011 | 0.077 | 0.059 | -0.007 | 0.031 | -0.129 | -0.024 | 0.036
13 | PRPSAP2 (UniProt O60256) | 0.02 | 0.008 | 0.074 | -0.013 | 0.003 | 0.035 | -0.017 | -0.003 | 0.033 | 0.063 | -0.141 | -0.002 | -0.021 | -0.07 | -0.083 | -0.022 | -0.019 | -0.026 | -0.034 | -0.005
14 | POMK (UniProt Q9H5K3) | 0.046 | -0.036 | -0.042 | 0.032 | -0.024 | -0.23 | 0.027 | 0.094 | -0.009 | 0.042 | 0.029 | -0.018 | 0.028 | 0 | -0.01 | 0.04 | 0.041 | 0 | 0.002 | 0.11
15 | PRCP (UniProt P42785) | 0.04 | 0.012 | 0.014 | -0.01 | -0.072 | -0.077 | -0.025 | -0.006 | 0.012 | -0.101 | 0 | 0.061 | 0.022 | -0.002 | 0.072 | 0.008 | 0.01 | -0.082 | 0.035 | -0.008
16 | PFDN1 (UniProt O60925) | -0.187 | -0.119 | -0.002 | -0.141 | -0.031 | 0.062 | -0.13 | -0.175 | -0.021 | 0.254 | 0.039 | -0.131 | 0.089 | 0.041 | -0.071 | 0.172 | -0.019 | -0.016 | 0.004 | 0.002
